Reference: PubChem BioAssay AID1020 (Sanford-Burnham Center for Chemical Genomics, 2008)
Among all 200,000 compounds or so, about 240 (0.12%) were called active. No stated cut-off is given here; in the data, active means inhibition above about 50%; inactive means the rest. The sample as a whole holds a higher share of actives than the screen did.

system: glucose-6-phosphate dehydrogenase [Leuconostoc mesenteroides]; assay: bacterial G6PDH enzyme inhibition, coupled readout – biochemical, Leuconostoc mesenteroides enzyme, counter-screen for G6PDH-coupled screening assays (AID 1020); details: Purified L. mesenteroides G6PDH, diaphorase/resazurin coupled fluorescence, 45 min; at 5 µM; stronger effect = higher value

| Compound | inhibition |
| --- | --- |
| Cc1ccc(C(=O)c2ccc(N3CCN(C)CC3)c([N+](=O)[O-])c2)cc1 | 9.1% (inactive) |
| CCOC(=O)c1c(NC(=O)CNC2CCCc3ccccc32)sc(C(N)=O)c1C (stereo unspecified) | 2.5% (inactive) |
| COc1ccc(/C=N/S(=O)(=O)c2ccccc2)cc1OC | 8.4% (inactive) |
| OCCNCCOc1ccc(Cl)c(Cl)c1 | 3.7% (inactive) |
| Cc1ccc(-c2nc(C)sc2CC(=O)OCC(=O)Nc2c(F)cccc2F)cc1 | -6.1% (inactive) |
| COC1=CCC2([N+](=O)[O-])CN(CC(=O)O)CC1([N+](=O)[O-])C2 (stereo unspecified) | -3.5% (inactive) |
| COc1cc(NC(=S)NNC(=O)CC(C)C)c(OC)cc1Cl | -0.9% (inactive) |
| O=C(Nc1ccc(Cl)cc1)C1c2cccc[n+]2CC(=O)N1Cc1ccc2c(c1)OCO2 (stereo unspecified) | 10.2% (inactive) |
| CC1=C/C(=N\S(=O)(=O)c2ccccc2)C(C(C)C)=CC1=O | 1.5% (inactive) |
| CCC(C)(C)NC(=O)C1c2ccccc2Oc2ccccc21 | 3.6% (inactive) |
| CCOC(=O)C(C)Oc1cccc2c(=O)n(CC(=O)NCCc3ccc(OC)c(OC)c3)ccc12 (stereo unspecified) | 12.1% (inactive) |
| CCC1CCCCN1C(=S)Nc1ccc(SC(F)F)cc1 (stereo unspecified) | -14.7% (inactive) |
| CC(C(=O)N=Nc1c(O)n(C)c2ccc(Br)cc12)n1cnc2ccccc2c1=O (stereo unspecified) | -0.8% (inactive) |
| COCCCNC(=O)Cn1c(=O)n(Cc2ccccc2Cl)c(=O)c2cc(OC)c(OC)cc21 | 4.4% (inactive) |
| O=[N+]([O-])c1cccc(-c2nnc3c4ccccc4c4ccccc4n23)c1 | 9.1% (inactive) |
| CSc1ccc(CNCCN2CCOCC2)cc1 | 11% (inactive) |
| CC1(C)CC(=O)C2=C(C1)Nc1cc(C(=O)c3ccccc3)ccc1NC2c1ccccn1 (stereo unspecified) | 8.9% (inactive) |
| CCC(C)(C)c1ccc(OCC(=O)N(C)C)c(C(C)(C)CC)c1 | -0.6% (inactive) |
| O=C(NCCN1CCOCC1)c1c(F)c(F)c(F)c(F)c1F | -12.4% (inactive) |
| O=C(Nc1ccc(N2CCN(C(=O)c3cccs3)CC2)cc1)c1cccnc1Cl | 5.3% (inactive) |
| Cn1c(=O)c2c(ncn2CC(=O)N/N=C/c2cn[nH]c2-c2ccc(F)cc2)n(C)c1=O | -4.7% (inactive) |
| COc1ccc([C@H]2[C@H](C(C)=O)N3N=Cc4ccccc4C3C23C(=O)OC(C)(C)OC3=O)cc1 (stereo partly specified) | 4% (inactive) |
| O=C(CSc1ccc(-c2ccco2)nn1)NCc1ccc2c(c1)OCO2 | 6.1% (inactive) |

| Compound | inhibition |
| --- | --- |
| COc1ccc(-c2cc(C(=O)NC(Cc3c[nH]c4ccccc34)C(=O)O)c(C)o2)cc1OC (stereo unspecified) | 6.7% (inactive) |
| O=C(c1ccccc1-c1ccccc1)N1CCOCC1 | 1.2% (inactive) |
| CCO[C@H]1OC(C(=O)N2CCOCC2)=C[C@@H](c2ccc3c(c2)OCO3)[C@@H]1CCCO | 9.9% (inactive) |
| O=C(c1cn2ccccc2n1)N1CCc2c([nH]c3ccccc23)C1c1ccccn1 (stereo unspecified) | 16.7% (inactive) |
| CCCCn1c(O)c(N=NC(=O)Cn2c(C(F)(F)F)nc3ccccc32)c2ccccc21 | 7.1% (inactive) |
| CCOc1ccc(C(c2c(C)[nH][nH]c2=O)c2c(C)[nH][nH]c2=O)cc1OCC | 12.1% (inactive) |
| O=C(COc1ccc(S(=O)(=O)NCc2ccccc2)cc1)N1CCOCC1 | 4.2% (inactive) |
| CC(C)N1C(=O)N(c2ccccc2)C(C)(O)CC1(C)C (stereo unspecified) | 5.1% (inactive) |
| CS(=O)(=O)c1ccc2nc(NC(=O)c3ccc(Cl)nc3)sc2c1 | -4.6% (inactive) |
| Cc1ccnc2nc(C(=O)Nc3nnc(-c4ccccc4)o3)nn12 | 4.6% (inactive) |
| CCOc1ccccc1N1CCN(C(=O)COc2ccc3c(C)cc(=O)oc3c2)CC1 | 1.2% (inactive) |
| Cc1ccc(C2=NN(C(=O)CSc3nc(N)cc(N)n3)C(c3ccco3)C2)cc1 (stereo unspecified) | -0.7% (inactive) |
| Cc1ccc(NC(=O)OCCNC(=O)c2ccncc2)cc1 | 7.9% (inactive) |
| COc1ccccc1N=Cc1c(O)c2ccccc2oc1=O | 2.9% (inactive) |
| Cc1ccc(Nc2nnc(SCC(=O)c3cc4ccccc4o3)s2)cc1C | -1.5% (inactive) |
| COC(=O)c1ccc(NC(=O)CSc2nncc3ccc(OC)c(OC)c23)cc1 | 2.5% (inactive) |
| S=c1[nH]nc(-c2ccco2)n1/N=C/c1ccc(Br)s1 | 8.8% (inactive) |
| CCCc1cc(=O)[nH]c(SCC(=O)N2CCN(S(=O)(=O)c3ccc(C)cc3C)CC2)n1 | 2.8% (inactive) |
| CCCN(CCC)CCCNC(=O)CNC(=O)c1nn(-c2ccc(OC)cc2)c(=O)c2ccccc12 | 6% (inactive) |
| Cc1cc(C)c(NC(=O)C[N+](C)(C)CC(O)COc2cccc3ccccc23)c(C)c1 (stereo unspecified) | -0.6% (inactive) |
| COc1ccc2c(c1)c(=O)c(C(=O)c1ccc(Cl)cc1)cn2CC(=O)Nc1ccc(F)cc1 | -1.7% (inactive) |
| CCCCS(=O)c1snnc1C (stereo unspecified) | 7.1% (inactive) |
| CC(C)CC[n+]1ccn(C2=C([O-])c3ccccc3C(=O)/C2=N\S(=O)(=O)c2ccccc2)c1 | 52.9% (active) |

| Compound | inhibition |
| --- | --- |
| COC(=O)C1=NNC2(c3ccc(C)cc3)C(=O)N(c3cccc(C)c3C)C(=O)C12 (stereo unspecified) | 5.9% (inactive) |
| CC(=O)n1cc([C@H]2C=C(C(=O)N3CCOCC3)O[C@@H](OCc3ccc(CO)cc3)C2)c2ccccc21 | 13.3% (inactive) |
| Cc1ccccc1C(=O)OC1OC(=O)C(Cl)=C1Nc1ccccc1 (stereo unspecified) | 2.3% (inactive) |
| O=C1CSC(=S)N1/N=C/c1ccc(O)c([N+](=O)[O-])c1 | 5.2% (inactive) |
| Cc1nnnn1/C(=C\c1ccccc1)C(=O)OCC(=O)N1CC2(C)CC1CC(C)(C)C2 (stereo unspecified) | -6.6% (inactive) |
| CCOC(=O)/C=C/C(=O)OCC(=O)NC(c1ccccc1)c1ccccc1 | 9.9% (inactive) |
| CN(CC(=O)Nc1ccccc1[N+](=O)[O-])Cc1ccc(Br)cc1 | -0.3% (inactive) |
| COc1ccc(C)cc1NC(=O)C(OC(=O)c1cccc(S(=O)(=O)N(C)c2ccccc2)c1)c1ccccc1 (stereo unspecified) | 0.4% (inactive) |
| Cc1nc2ccccc2nc(C)c1=NOCc1ccc(Cl)cc1Cl | -13.7% (inactive) |
| CC1CCCCN1C(=S)NCc1ccccc1 (stereo unspecified) | -13% (inactive) |
| CCC(C)NCCOCCOc1ccc(Br)cc1C (stereo unspecified) | 6.6% (inactive) |
| O=C(NC1CCCC1)C(c1ccc(N2CCOCC2)cc1)N(C(=O)c1ccco1)c1ccccc1F (stereo unspecified) | 14.1% (inactive) |
| CCOC(=O)c1ccc[n+](CC(=O)Nc2ccccc2OC(F)F)c1 | 6.3% (inactive) |
| Cc1c(Br)c([N+](=O)[O-])nn1CC(=O)Nc1sc2c(c1C(=O)OC(C)C)CCC(C)C2 (stereo unspecified) | -7.9% (inactive) |
| Cc1ccc(C)c(-n2ccnc2SCC(N)=O)c1 | 13.8% (inactive) |
| COc1ccc(-n2cc(CN(C)Cc3n[nH]c(=O)[nH]3)c(-c3cccc(F)c3)n2)cc1 | 19.5% (inactive) |
| O=C(NCc1ccccc1Cl)C1CCN(S(=O)(=O)N2CCOCC2)CC1 | 4.2% (inactive) |
| CCC1(CC)NC(=O)N(Cc2nc3ccccc3s2)C1=O | 10.3% (inactive) |
| CCc1ccc(N2CC(O)=C(c3nc4ccccc4c(=O)[nH]3)C2=N)cc1 | 16.2% (inactive) |
| COCC(C)n1c(C)cc(C(=O)CSc2cc(C)c3ccccc3n2)c1C (stereo unspecified) | -2.6% (inactive) |
| Cc1nn(-c2ccccc2)c(C)c1/C=N/NC(=O)CSc1nc2ccccc2c(=O)n1-c1ccccc1 | -5.5% (inactive) |
| CC[N+]1(CC)CC2=Cc3ccccc3CC2C1 (stereo unspecified) | 0.9% (inactive) |
| Cc1ccc(C(=O)N2CC(=O)Nc3ccccc32)o1 | 2.3% (inactive) |

| Compound | inhibition |
| --- | --- |
| Cc1onc(-c2ccccc2)c1C(=O)N1CCOCC1 | 17.6% (inactive) |
| COc1cc(C=O)c(Br)cc1OCC(=O)NCc1ccccc1 | 6.7% (inactive) |
| CCOC(=O)C1CN(S(=O)(=O)c2ccc(F)cc2)C1 | 4.5% (inactive) |
| COc1ccc(Cl)cc1NC(=O)CNc1ccccc1F | -1.9% (inactive) |
| COC(=O)c1ccc(NC(=O)c2cc(Cl)ccc2OC)cc1 | 0.4% (inactive) |
| O=C(Nc1ccc(-c2ccc3nncn3n2)cc1)C1CCCCC1 | 3.6% (inactive) |
| Cc1ccc(COc2ccc(C(=O)NN)cc2)cc1 | 10.9% (inactive) |
| Cc1ccc(N2C(=O)SC(N(CC(=O)O)c3ccc(C)cc3)C2=O)cc1 (stereo unspecified) | 21.1% (inactive) |
| O=C(CC1NCCNC1=O)Nc1cc(Cl)cc(Cl)c1 (stereo unspecified) | -3.6% (inactive) |
| CCn1c(=S)[nH]c2sc3c(c2c1=O)CCCCC3 | -4.4% (inactive) |
| CCOC(=O)C1=C(c2ccc(OC)cc2)C(=O)c2ccccc2C1=O | 31.9% (inactive) |
| COc1ccc(CC2(CO)CCN(Cc3cnn(C)c3)CC2)cc1 | 0.2% (inactive) |
| CCC(C)NCC(=O)Nc1ccc([N+](=O)[O-])cc1C(=O)Nc1ccccc1F (stereo unspecified) | 4.8% (inactive) |
| Cc1nn2cc(-c3ccc(Cl)cc3)cnc2c1Br | -0.7% (inactive) |
| Cc1oc2c(c1C(=O)N1CCOCC1)C(=O)c1ccccc1C2=O | 57.7% (active) |
| CC(C)N(Cc1ccccc1)C(=S)Nc1ccc(OC(F)F)cc1 | 0.3% (inactive) |
| CN1CCN(CC#CCC2(O)c3ccccc3-c3ccccc32)CC1 | 4.1% (inactive) |
| CCN(CC)C(=O)Cn1cc(S(=O)(=O)CC(=O)NCc2ccc3c(c2)OCO3)c2ccccc21 | 2.6% (inactive) |
| N#Cc1ncc(C(F)(F)F)cc1Oc1cccnc1 | 1.5% (inactive) |
| CC(C)(C)N(CC#CCC(O)(c1ccccc1)C1CCCC1)CCO (stereo unspecified) | 13.4% (inactive) |
| CC1(C)C2CC=C(/C=N/NC(=O)c3ccc(Cl)cc3)C1C2 (stereo unspecified) | 6.3% (inactive) |
| Cc1nc2ccc(NC(=S)N3CCC(C)CC3)cc2nc1C | 29.3% (inactive) |
| O=C(NC1CCCC1)C(NS(=O)(=O)c1ccc(Br)s1)c1ccccc1 (stereo unspecified) | 15.8% (inactive) |

| Compound | inhibition |
| --- | --- |
| O=C(COC(=O)c1cc2c(s1)CCCC2)NCc1ccccc1Cl | -30.3% (inactive) |
| O=C(CSc1nnc(SCc2ccc(Cl)cc2)s1)N/N=C/c1ccccc1Cl | -21.5% (inactive) |
| CCNC(=O)c1ccc(OCC(=O)Nc2ccc(F)cc2)c(OC)c1 | 0% (inactive) |
| O=C(COC(=O)C1CC2C=CC1C2)Nc1ccccc1 (stereo unspecified) | 5.8% (inactive) |
| COc1ccc(C(C(=O)NC2CCCCC2)N(C(=O)Cc2c[nH]c3ccccc23)c2ccccc2)cc1OC (stereo unspecified) | 14.4% (inactive) |
| COc1ccc(C(=O)C2CCCN(C(=O)c3cc4nc(C)cc(C)n4n3)C2)cc1F (stereo unspecified) | 0.8% (inactive) |
| CCOC(=O)C1=C(C)OC(N)=C(C#N)C1c1cncc(-c2ccc(F)cc2)c1 (stereo unspecified) | 14.8% (inactive) |
| COC(=O)c1nc(NC(=O)c2ccc(F)cc2)n[nH]1 | -4.4% (inactive) |
| Cc1ccc(O)c(-c2cc(C(=O)Nc3c(C)n(C)n(-c4ccccc4)c3=O)[nH]n2)c1 | 4% (inactive) |
| O=c1c2c(ncn1Cc1ccccc1)nc1n2CCC1 | 10.7% (inactive) |
| CCOC(=O)c1c(C)[nH]c2c1-c1ccccc1C(=O)C2=O | 55.3% (active) |
| Cc1nc2sc(C(c3ccco3)N3CCOCC3)c(O)n2n1 (stereo unspecified) | -0.1% (inactive) |
| CCOC(=O)/C(N=Nc1cc(C(=O)O)cc(C(=O)O)c1)=C(\O)CCl | -9.1% (inactive) |
| COC(=O)c1c(NC(=O)COC(=O)[C@@H](NS(=O)(=O)c2ccccc2)C(C)C)sc2c1CCC2 | -20.8% (inactive) |
| CCOc1ccc(C(=O)Nc2cccc(-c3ccc4nncn4n3)c2)cc1 | 2.6% (inactive) |
| COC(=O)CC(=O)N1CCN(c2ccc(Cl)c(Cl)c2)CC1 | -3.9% (inactive) |
| OC(c1nnc(-c2ccccc2)o1)c1cccs1 (stereo unspecified) | 10.6% (inactive) |
| CCN1CCN(C(=O)c2ccc(CN(c3ccc(C)c(C)c3)S(C)(=O)=O)cc2)CC1 | 4.1% (inactive) |
| S=c1[nH]ccn1-c1ccc(Cl)cc1 | 1.9% (inactive) |
